Data: the supplement of paper PMC4709259
Where a name gives a salt, the structure may show the parent alone. ± gives the standard deviation.

How the values were obtained:
[1] = system: Jurkat; experiment: mean cell size (FSC-A) relative to DMSO control (fraction of control); higher = larger cells; conditions: 48 h
In short: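 Jurkat cells at 600 cells/µl were incubated for 1 h and then treated for 48h with the Enzo Screen-Well FDA Approved Drug Library v2.0 at 25µM, with DMSO at 0.9% (v/v) final. Compounds that reduced counts below 20% of controls were retested in 10-fold dilutions down to 25nM. Cell count and mean cell size, taken as forward scatter area, were measured by flow cytometry relative to solvent-only controls. Each plate carried 6-12 controls, and values are means of 3 biological replicates.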

[2] = system: Jurkat; experiment: cell count relative to DMSO control (fraction of control); higher = more cells (less growth inhibition); conditions: 48 h

SMILES	mean cell size [1]	cell count [2]
Nc1ccc(O)c(C(=O)O)c1 [Mesalamine (5-Aminosalicylic Acid)] (concentration: 25 µM)	0.912 ± 0.019	1 ± 0.046
COc1cc(C(C)=O)ccc1OCCCN1CCC(c2noc3cc(F)ccc23)CC1 [Iloperidone] (concentration: 25 µM)	0.954 ± 0.031	0.734 ± 0.088
O=C1CN2Cc3c(ccc(Cl)c3Cl)N=C2N1 [Anagrelide] (concentration: 25 µM)	1 ± 0.023	0.696 ± 0.12
CCCCCCCN(CC)CCCC(O)c1ccc(NS(C)(=O)=O)cc1 (centres undefined) [Ibutilide Fumarate] (concentration: 25 µM)	0.936 ± 0.027	0.903 ± 0.047
CC(C)(C(=O)c1cccnc1)c1cccnc1 [Metyrapone] (concentration: 25 µM)	1.04 ± 0.058	0.924 ± 0.079
CN/C(=N\CCSCc1nc[nH]c1C)NC#N [Cimetidine] (concentration: 25 µM)	1.02 ± 0.072	0.733 ± 0.17
COc1ccc([C@@H]2Sc3ccccc3N(CCN(C)C)C(=O)[C@@H]2OC(C)=O)cc1 [Diltiazem·HCl] (concentration: 25 µM)	0.959 ± 0.053	0.359 ± 0.13
CCCOc1ccc(C(=O)OCCN(CC)CC)cc1N [Proparacaine·HCl] (concentration: 25 µM)	1.06 ± 0.046	1.07 ± 0.05
NCC(=O)CCC(=O)O [Aminolevulinic Acid·HCl] (concentration: 25 µM)	0.911 ± 0.013	0.638 ± 0.08
N[C@@H]1CONC1=O [Cycloserine] (concentration: 25 µM)	0.966 ± 0.013	0.475 ± 0.095
Cc1nc(Nc2ncc(C(=O)Nc3c(C)cccc3Cl)s2)cc(N2CCN(CCO)CC2)n1 [Dasatinib] (concentration: 2.5 µM)	0.8161 ± 0.0028	1.03 ± 0.063
CNNCc1ccc(C(=O)NC(C)C)cc1 [Procarbazine·HCl] (concentration: 25 µM)	1.01 ± 0.053	0.822 ± 0.1
Cc1nccn1CC1CCc2c(c3ccccc3n2C)C1=O (centres undefined) [Ondansetron] (concentration: 25 µM)	0.97 ± 0.028	0.816 ± 0.074
CC1(C)S[C@@H]2[C@H](NC(=O)[C@H](N)c3ccccc3)C(=O)N2[C@H]1C(=O)O [Ampicillin Trihydrate] (concentration: 25 µM)	0.849 ± 0.05	1.17 ± 0.068
CCCN(CCC)S(=O)(=O)c1ccc(C(=O)O)cc1 [Probenecid] (concentration: 25 µM)	0.993 ± 0.012	0.595 ± 0.13
CO/N=C(\C(=O)N[C@@H]1C(=O)N2C(C(=O)OCOC(=O)C(C)(C)C)=C(/C=C\c3scnc3C)CS[C@H]12)c1csc(N)n1 [Cefditoren Pivoxil] (concentration: 25 µM)	0.9999 ± 0.0094	0.77 ± 0.14
CNCCCN1c2ccccc2CCc2ccccc21 [Desipramine·HCl] (concentration: 25 µM)	0.9721 ± 0.0012	0.721 ± 0.066
